In PubChem BioAssay (EPA / NIEHS):
Records with an inconclusive call do not appear. The source made the active and inactive calls. How the source made its calls, unless noted: active means hit-call score of the fitted dose curve at least 0.9, where 1 is the maximum; inactive means score below 0.9.

Key:
[1] = ATG_NFI_CIS: Attagene CIS-FACTORIAL HepG2 Assay for human Nuclear Factor I (NFI) (AID 2282989); details: HepG2 cis-regulatory reporter, NFI response element transcription; actives raise or lower the signal
Outline: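 Transient MRTU transfection of HepG2 → 24 h chemical dosing → total RNA, oligo(dT) RT → PCR, 6-FAM primer extension, HpaI cut → capillary electrophoresis. Endpoint fitted bidirectionally relative to DMSO.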

[2] = target: Myc proto-oncogene protein (Homo sapiens) (UniProt P01106); assay: ATG_Myc_CIS: Attagene CIS-FACTORIAL HepG2 Assay for human Myelocytomatosis (Myc) Proto-Oncogene Transcription Factor (AID 2282990); details: HepG2, Attagene cis-reporter transcription factor activity; actives raise or lower the signal
Outline: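 Transiently transfected HepG2 cells bearing cis-promoter reporter units for endogenous transcription factors; 24 h exposure. Reporter mRNA measured by RT-PCR, 6-FAM primer extension, HpaI cut and capillary electrophoresis; bidirectional fit relative to DMSO.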

[3] = ATG_NF_kB_CIS: Attagene CIS-FACTORIAL HepG2 Assay for human Nuclear Factor Kappa B (NF-kB) (AID 2282991); details: HepG2 Attagene cis-factorial NF-kB reporter mRNA; actives raise or lower the signal
Outline: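 DMSO served as negative control and baseline for bidirectional curve fitting. Transiently transfected HepG2 cells were dosed for 24 h, then reporter transcripts were measured by RT-PCR with capillary electrophoresis detection.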

[4] = ATG_NRF2_ARE_CIS: Attagene CIS-FACTORIAL HepG2 Assay for human Nuclear Factor Erythroid 2 Related Factor 2 (NFR2) response to Antioxidant Response Elements (ARE) (AID 2282992); details: HepG2 Attagene ARE/NRF2 reporter, transcription factor activity; actives raise or lower the signal;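 on AC50: reporter mRNA level measured by RT-PCR and capillary electrophoresis fluorescence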
Outline: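 Transient MRTU transfection of HepG2; 24 h compound exposure; TriZol RNA, RT with oligo(dT), PCR, 6-FAM primer extension, HpaI cut, CE. Bidirectional fit vs DMSO.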

[5] = target: Cellular tumor antigen p53 (Homo sapiens) (UniProt P04637); assay: ATG_p53_CIS: Attagene CIS-FACTORIAL HepG2 Assay for human p53 Transcription Factor (AID 2282994); details: HepG2 p53 cis-element reporter, Attagene mRNA; actives raise or lower the signal
Outline: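 HepG2, transient MRTU transfection (cis promoter elements, endogenous TFs); 24 h dosing; RNA isolation, RT-PCR, 6-FAM primer extension, HpaI digest, CE fluorescence; bidirectional fit vs DMSO.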

[6] = target: human Peroxisome Proliferator-activated Receptor alpha (PPARa), PPARA (gene 5465) (UniProt Q07869); assay: ATG_PPARa_TRANS: Attagene TRANS-FACTORIAL HepG2 Assay for human Peroxisome Proliferator-activated Receptor alpha (PPARa) (AID 2283001; active means hit-call score of the fitted dose curve at least 0.9, where 1 is the maximum;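 on AC50: potency for gain of reporter signal over DMSO so agonist or activator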)
Outline: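 Measures transcriptional activity of an exogenous chimeric PPARa-Gal4 protein in transiently transfected HepG2 cells after 24 h dosing. Reporter mRNA quantified via RT-PCR and capillary electrophoresis; DMSO served as negative control.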

[7] = target: Peroxisome proliferator-activated receptor gamma (Homo sapiens) (UniProt P37231); assay: ATG_PPARg_TRANS: Attagene TRANS-FACTORIAL HepG2 Assay for human Peroxisome Proliferator-activated Receptor-gamma (PPARg) (AID 2283007; active means hit-call score of the fitted dose curve at least 0.9, where 1 is the maximum)
Outline: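 Chimeric NR-Gal4 transactivation is measured in transiently transfected HepG2 cells by reporter mRNA induction at 24 h. Detection uses RT-PCR with fluorescent labelling and capillary electrophoresis; DMSO defines baseline.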

[8] = target: Nuclear receptor subfamily 1 group I member 2 (Homo sapiens) (UniProt O75469); assay: ATG_PXR_TRANS: Attagene TRANS-FACTORIAL HepG2 Assay for human Pregnane X Receptor (PXR) (AID 2283008; active means hit-call score of the fitted dose curve at least 0.9, where 1 is the maximum)
Outline: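 Read-out is fluorescence of labelled reporter cDNA fragments separated by capillary electrophoresis after RT-PCR and HpaI digestion. Source: HepG2 cells carrying PXR-GAL4/UAS reporter constructs, treated 24 h; activity fitted upward relative to DMSO.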

[9] = ATG_Oct_MLP_CIS: Attagene CIS-FACTORIAL HepG2 Assay for human Octamer-Binding Transcription Factor (Oct) (AID 2282993); details: HepG2 Attagene cis-factorial Oct reporter, mRNA; actives raise or lower the signal
Outline: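 Transient MRTU transfection of HepG2 → 24 h compound treatment → RNA isolation, reverse transcription, PCR → 6-FAM primer extension, HpaI digest → capillary electrophoresis. Activity fitted both directions against DMSO.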

[10] = BSK_3C_TissueFactor: BioMAP Diversity Plus: 3C Assay for Tissue Factor Biomarker Activity (AID 2282997); details: BioMAP 3C HUVEC, tissue factor biomarker readout; actives raise or lower the signal
Outline: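 Dosing of human umbilical vein endothelial cells preceded a 24 h incubation. Tissue Factor was then read by ELISA, with increases and decreases both scored relative to DMSO controls.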

[11] = BSK_3C_uPAR: BioMAP Diversity Plus: 3C Assay for Urokinase-type plasminogen activator receptor (uPAR) Biomarker Activity (AID 2282998); details: BioMAP 3C HUVEC, uPAR biomarker ELISA; actives raise or lower the signal
Outline: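 ELISA readout of uPAR on human vascular endothelium (umbilical vein primary cells), taken 24 h after chemical dosing. Increases and decreases are both fitted relative to DMSO vehicle.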

[12] = BSK_3C_VCAM1: BioMAP Diversity Plus: 3C Assay for Vascular cell adhesion molecule 1 (VCAM1) Biomarker Activity (AID 2282999); details: BioMAP 3C HUVEC, VCAM1 ELISA, cytokine-stimulated; actives raise or lower the signal
Outline: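 Human umbilical vein endothelial cells (3C system), biomarker read by ELISA 24 h after dosing; bidirectional fit against DMSO baseline. Cytotoxicity tracked by SRB total-protein staining in parallel cultures at biomarker time.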

[13] = BSK_4H_Eotaxin3: BioMAP Diversity Plus: 4H Assay for Eotaxin 3 Biomarker Activity (AID 2283000); details: primary human endothelial cells (HUVEC); actives raise or lower the signal;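 further: CCL26 protein level quantified by ELISA in parallel with SRB cytotoxicity check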
Outline: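 Human umbilical vein endothelial cells (BSK_4H system) dosed with test chemical; Eotaxin-3 (CCL26) measured by ELISA 24 h after dosing. Bidirectional curve fitting relative to DMSO negative control as baseline.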

[14] = read-out: Intercellular Adhesion Molecule 1 (ICAM1), ICAM1 (gene 3383); assay: BSK_3C_ICAM1: BioMAP Diversity Plus: 3C Assay for Intercellular Adhesion Molecule 1 (ICAM1) Biomarker Activity (AID 2283003); details: primary human endothelial cells (HUVEC); actives raise or lower the signal
Outline: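 Primary human umbilical vein endothelial cells in the BioMAP 3C system were exposed to chemicals for 24 h, then ICAM-1 was quantified by ELISA. Activity was fitted bidirectionally against the DMSO negative control baseline.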

[15] = BSK_3C_Proliferation: Cell Proliferation Assessment in the BioMAP Diversity Plus: 3C Assay (AID 2283006); details: primary human endothelial cells (HUVEC)
Outline: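 Human umbilical vein endothelial cells were grown sub-confluent and exposed to chemical for 48 h, then fixed with 10% TCA and stained with 0.1% sulforhodamine B; absorbance at 560 nm gave relative cell number, fitted bidirectionally against DMSO baseline.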

[16] = target: human Peroxisome Proliferator-activated Receptor delta (PPARd), PPARD (gene 5467) (UniProt Q03181); assay: ATG_PPARd_TRANS: Attagene TRANS-FACTORIAL HepG2 Assay for human Peroxisome Proliferator-activated Receptor delta (PPARd) (AID 2283002; active means hit-call score of the fitted dose curve at least 0.9, where 1 is the maximum)
Outline: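 HepG2 cells transiently transfected with GAL4-UAS multiplexed reporter units driven by exogenous chimeric NR-GAL4 proteins; 24 h compound exposure. Reporter mRNA measured by RT-PCR, 6-FAM primer extension, HpaI digestion and capillary electrophoresis; gain of signal fitted relative to DMSO.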

[17] = target: Retinoic acid receptor alpha (Homo sapiens) (UniProt P10276); assay: ATG_RARa_TRANS: Attagene TRANS-FACTORIAL HepG2 Assay for human Retinoic Acid Receptor alpha (RARa) (AID 2283005; active means hit-call score of the fitted dose curve at least 0.9, where 1 is the maximum)
Outline: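 HepG2 transiently transfected with multiplex GAL4-UAS reporter units including a human RARa–GAL4 chimera; 24 h compound exposure. Reporter mRNA quantified by RT-PCR, 6-FAM labeling and capillary electrophoresis; gain of signal versus DMSO.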

[18] = target: human Retinoic Acid Receptor beta (RARb), RARB (gene 5915) (UniProt P10826); assay: ATG_RARb_TRANS: Attagene TRANS-FACTORIAL HepG2 Assay for human Retinoic Acid Receptor beta (AID 2283004; active means hit-call score of the fitted dose curve at least 0.9, where 1 is the maximum)
Outline: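 Induction of reporter mRNA from a chimeric RARb-Gal4 construct was measured by RT-PCR, FAM labelling, HpaI digestion and capillary electrophoresis. Measurements followed 24 h compound treatment of transiently transfected human HepG2 liver cells, with DMSO as baseline.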

[19] = target: human Retinoic Acid Receptor gamma (RARg), RARG (gene 5916) (UniProt P13631); assay: ATG_RARg_TRANS: Attagene TRANS-FACTORIAL HepG2 Assay for human Retinoic Acid Receptor gamma (RARg) (AID 2283009; active means hit-call score of the fitted dose curve at least 0.9, where 1 is the maximum)
Outline: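 HepG2 cells transiently transfected with multiplexed reporter units expressing chimeric RARg-GAL4 and GAL4-UAS-driven reporters; 24 h compound exposure. Reporter mRNA quantified by RT-PCR with fluorescent labelling and capillary electrophoresis; gain-of-signal fitted relative to DMSO baseline.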

[20] = target: human RAR-related Orphan Receptor beta (RORb), RORB (gene 6096) (UniProt Q92753); assay: ATG_RORb_TRANS: Attagene TRANS-FACTORIAL HepG2 Assay for human RAR-related Orphan Receptor beta (RORb) (AID 2283010; active means hit-call score of the fitted dose curve at least 0.9, where 1 is the maximum)
Outline: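 HepG2 cells were transiently transfected with multiplexed GAL4-UAS reporter units expressing chimeric nuclear receptor–GAL4 proteins, then dosed for 24 h. Reporter mRNA was quantified by RT-PCR with fluorescent labelling and capillary electrophoresis; gain of signal was fitted relative to DMSO.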

Measured: AC50

Myc proto-oncogene protein (Homo sapiens), sequence (P01106 whole entry, looked up): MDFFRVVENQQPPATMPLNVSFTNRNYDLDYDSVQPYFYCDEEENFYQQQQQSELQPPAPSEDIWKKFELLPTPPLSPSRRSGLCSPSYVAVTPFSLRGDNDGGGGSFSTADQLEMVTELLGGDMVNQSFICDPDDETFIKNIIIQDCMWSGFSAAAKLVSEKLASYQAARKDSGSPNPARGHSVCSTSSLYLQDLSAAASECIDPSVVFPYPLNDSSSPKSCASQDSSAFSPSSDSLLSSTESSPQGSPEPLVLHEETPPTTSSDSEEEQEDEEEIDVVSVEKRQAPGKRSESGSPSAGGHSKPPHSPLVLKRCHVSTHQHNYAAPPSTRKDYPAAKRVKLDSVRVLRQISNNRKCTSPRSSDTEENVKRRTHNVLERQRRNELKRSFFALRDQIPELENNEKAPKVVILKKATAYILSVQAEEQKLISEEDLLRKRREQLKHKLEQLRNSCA
human Peroxisome Proliferator-activated Receptor alpha (PPARa), PPARA (gene 5465), sequence (Q07869 whole entry, looked up, the tested form may be a part): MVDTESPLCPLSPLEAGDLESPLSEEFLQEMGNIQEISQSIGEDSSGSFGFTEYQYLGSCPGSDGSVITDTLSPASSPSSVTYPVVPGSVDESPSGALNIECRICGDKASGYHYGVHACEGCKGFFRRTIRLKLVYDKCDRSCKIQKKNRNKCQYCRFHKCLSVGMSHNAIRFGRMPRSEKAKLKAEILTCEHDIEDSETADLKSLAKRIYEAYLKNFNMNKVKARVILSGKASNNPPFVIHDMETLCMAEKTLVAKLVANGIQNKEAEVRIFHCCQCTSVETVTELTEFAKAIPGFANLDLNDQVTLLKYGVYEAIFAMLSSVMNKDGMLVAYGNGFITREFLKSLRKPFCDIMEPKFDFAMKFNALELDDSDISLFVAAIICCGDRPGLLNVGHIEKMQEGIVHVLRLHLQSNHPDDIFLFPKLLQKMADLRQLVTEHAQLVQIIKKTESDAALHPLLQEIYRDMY
Cellular tumor antigen p53 (Homo sapiens), sequence (P04637 whole entry, looked up): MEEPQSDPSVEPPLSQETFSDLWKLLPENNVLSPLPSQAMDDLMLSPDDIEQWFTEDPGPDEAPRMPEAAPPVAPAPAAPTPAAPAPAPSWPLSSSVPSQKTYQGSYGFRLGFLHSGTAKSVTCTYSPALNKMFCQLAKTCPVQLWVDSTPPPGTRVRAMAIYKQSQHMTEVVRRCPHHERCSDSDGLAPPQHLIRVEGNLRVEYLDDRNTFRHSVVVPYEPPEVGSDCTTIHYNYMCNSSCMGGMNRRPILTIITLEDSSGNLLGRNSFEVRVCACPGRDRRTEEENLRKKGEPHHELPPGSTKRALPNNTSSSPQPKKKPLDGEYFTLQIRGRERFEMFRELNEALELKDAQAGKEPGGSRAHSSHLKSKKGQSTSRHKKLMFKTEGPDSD
human Peroxisome Proliferator-activated Receptor delta (PPARd), PPARD (gene 5467), sequence (Q03181 whole entry, looked up, the tested form may be a part): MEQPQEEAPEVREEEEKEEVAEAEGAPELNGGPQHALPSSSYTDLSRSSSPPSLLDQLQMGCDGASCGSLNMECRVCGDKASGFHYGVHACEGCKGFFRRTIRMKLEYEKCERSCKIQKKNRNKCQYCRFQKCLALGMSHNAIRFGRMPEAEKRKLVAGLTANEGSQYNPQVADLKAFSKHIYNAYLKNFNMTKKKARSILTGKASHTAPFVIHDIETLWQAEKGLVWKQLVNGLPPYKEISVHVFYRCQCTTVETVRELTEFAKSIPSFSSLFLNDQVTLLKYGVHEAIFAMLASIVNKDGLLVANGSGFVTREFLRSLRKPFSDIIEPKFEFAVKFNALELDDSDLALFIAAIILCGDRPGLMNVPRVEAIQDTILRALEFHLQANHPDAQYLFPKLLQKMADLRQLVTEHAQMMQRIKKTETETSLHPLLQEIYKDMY
human Retinoic Acid Receptor gamma (RARg), RARG (gene 5916), sequence (P13631 whole entry, looked up, the tested form may be a part): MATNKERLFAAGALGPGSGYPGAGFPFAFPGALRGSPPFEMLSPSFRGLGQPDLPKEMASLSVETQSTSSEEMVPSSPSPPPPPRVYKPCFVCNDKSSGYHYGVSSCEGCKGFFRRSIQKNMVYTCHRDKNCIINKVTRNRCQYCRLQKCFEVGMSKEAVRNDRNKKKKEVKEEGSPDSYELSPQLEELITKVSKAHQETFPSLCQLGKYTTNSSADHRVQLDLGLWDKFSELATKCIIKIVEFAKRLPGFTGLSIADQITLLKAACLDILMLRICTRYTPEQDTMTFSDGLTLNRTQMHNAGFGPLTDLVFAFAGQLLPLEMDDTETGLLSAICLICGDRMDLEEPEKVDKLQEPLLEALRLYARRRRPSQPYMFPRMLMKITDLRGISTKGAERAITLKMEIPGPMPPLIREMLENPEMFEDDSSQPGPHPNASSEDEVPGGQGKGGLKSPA
Peroxisome proliferator-activated receptor gamma (Homo sapiens), sequence (P37231 whole entry, looked up, the tested form may be a part): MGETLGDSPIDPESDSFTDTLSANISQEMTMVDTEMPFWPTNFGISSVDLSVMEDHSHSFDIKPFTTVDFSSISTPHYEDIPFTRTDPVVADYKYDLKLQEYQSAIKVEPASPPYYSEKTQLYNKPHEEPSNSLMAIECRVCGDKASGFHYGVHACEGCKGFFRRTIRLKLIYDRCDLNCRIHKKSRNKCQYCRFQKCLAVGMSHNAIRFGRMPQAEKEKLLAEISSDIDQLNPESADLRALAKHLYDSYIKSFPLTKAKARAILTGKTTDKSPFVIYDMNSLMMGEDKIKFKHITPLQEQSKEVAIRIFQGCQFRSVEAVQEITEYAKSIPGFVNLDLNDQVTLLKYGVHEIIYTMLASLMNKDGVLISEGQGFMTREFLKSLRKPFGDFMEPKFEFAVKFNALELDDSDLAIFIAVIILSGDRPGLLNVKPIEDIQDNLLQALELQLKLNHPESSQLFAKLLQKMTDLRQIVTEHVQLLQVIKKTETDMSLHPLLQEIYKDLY
Nuclear receptor subfamily 1 group I member 2 (Homo sapiens), sequence (O75469 whole entry, looked up, the tested form may be a part): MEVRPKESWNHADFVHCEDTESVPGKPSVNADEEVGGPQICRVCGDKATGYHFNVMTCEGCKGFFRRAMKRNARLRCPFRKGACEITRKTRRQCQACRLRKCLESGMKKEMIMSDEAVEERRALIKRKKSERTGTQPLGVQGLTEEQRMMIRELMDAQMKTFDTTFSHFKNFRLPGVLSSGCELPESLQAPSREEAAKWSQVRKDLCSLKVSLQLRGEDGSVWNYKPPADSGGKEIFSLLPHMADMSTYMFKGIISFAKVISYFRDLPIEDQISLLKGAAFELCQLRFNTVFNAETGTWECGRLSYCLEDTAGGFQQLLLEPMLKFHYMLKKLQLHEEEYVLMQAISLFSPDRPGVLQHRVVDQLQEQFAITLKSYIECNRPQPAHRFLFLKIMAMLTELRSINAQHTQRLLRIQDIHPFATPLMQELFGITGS
human RAR-related Orphan Receptor beta (RORb), RORB (gene 6096), sequence (Q92753 whole entry, looked up, the tested form may be a part): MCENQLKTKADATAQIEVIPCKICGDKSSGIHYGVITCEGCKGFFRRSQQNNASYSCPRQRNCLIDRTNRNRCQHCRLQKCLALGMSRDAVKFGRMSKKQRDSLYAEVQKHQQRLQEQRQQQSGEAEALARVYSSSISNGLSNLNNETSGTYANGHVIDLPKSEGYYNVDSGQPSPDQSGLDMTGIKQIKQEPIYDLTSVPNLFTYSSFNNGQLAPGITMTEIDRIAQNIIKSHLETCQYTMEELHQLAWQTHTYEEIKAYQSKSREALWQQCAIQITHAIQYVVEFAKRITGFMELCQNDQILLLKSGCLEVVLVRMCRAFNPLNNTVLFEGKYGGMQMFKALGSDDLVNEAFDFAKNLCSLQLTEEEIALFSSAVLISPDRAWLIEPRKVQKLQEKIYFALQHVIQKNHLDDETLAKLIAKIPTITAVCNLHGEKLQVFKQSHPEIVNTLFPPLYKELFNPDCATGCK
human Retinoic Acid Receptor beta (RARb), RARB (gene 5915), sequence (P10826 whole entry, looked up, the tested form may be a part): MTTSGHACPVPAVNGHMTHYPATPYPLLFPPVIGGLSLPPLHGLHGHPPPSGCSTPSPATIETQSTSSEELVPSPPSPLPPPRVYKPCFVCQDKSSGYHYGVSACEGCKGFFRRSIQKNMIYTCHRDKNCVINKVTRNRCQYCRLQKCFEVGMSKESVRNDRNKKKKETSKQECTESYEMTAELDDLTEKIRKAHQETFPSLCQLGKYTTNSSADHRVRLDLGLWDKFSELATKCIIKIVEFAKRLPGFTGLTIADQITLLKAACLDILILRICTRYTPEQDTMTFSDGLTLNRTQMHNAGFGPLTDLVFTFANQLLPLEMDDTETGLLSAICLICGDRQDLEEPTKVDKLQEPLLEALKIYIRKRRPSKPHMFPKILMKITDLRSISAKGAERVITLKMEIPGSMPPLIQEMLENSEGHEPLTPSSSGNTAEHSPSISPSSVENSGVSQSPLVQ
Retinoic acid receptor alpha (Homo sapiens), sequence (P10276 whole entry, looked up, the tested form may be a part): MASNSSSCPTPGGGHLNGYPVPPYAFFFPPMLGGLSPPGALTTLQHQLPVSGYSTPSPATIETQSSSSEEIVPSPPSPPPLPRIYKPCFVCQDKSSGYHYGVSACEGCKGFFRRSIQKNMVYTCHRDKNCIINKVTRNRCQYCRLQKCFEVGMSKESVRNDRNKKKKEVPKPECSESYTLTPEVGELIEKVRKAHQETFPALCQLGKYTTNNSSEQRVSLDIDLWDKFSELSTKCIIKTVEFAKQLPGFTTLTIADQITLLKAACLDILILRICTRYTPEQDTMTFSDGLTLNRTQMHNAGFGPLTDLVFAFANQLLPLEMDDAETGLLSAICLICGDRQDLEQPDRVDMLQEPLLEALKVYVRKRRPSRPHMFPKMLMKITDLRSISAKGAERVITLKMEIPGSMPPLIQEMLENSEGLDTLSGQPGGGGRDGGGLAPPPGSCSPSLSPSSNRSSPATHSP

CCCCC/C=C\CCC=O
inactive: [1] | [2] | [3] | [4] | [5] | [6] | [8]
active: [7] 53.6 µM

O=C1CCCN1CCO
not listed: [4] | [6] | [7] | [16] | [17] | [18] | [19] | [20]
inactive: all other assays above

CC(=O)[C@@]1(O)CC[C@H]2[C@@H]3C[C@H](C)C4=CC(=O)C=C[C@]4(C)[C@@]3(F)[C@@H](O)C[C@@]21C
inactive: [1] | [2] | [4] | [9] | [5] | [6] | [16] | [17] | [8]

O=C1c2cccc(O)c2C(=O)c2c(O)cc(CO)cc21
inactive: [1] | [2] | [9] | [5] | [6] | [18] | [17] | [19]
active: [4] 6.09 µM | [7] 50.3 µM | [8] 5.78 µM

O=C1CCCCCCCCCCCCCCCO1
inactive: [1] | [2] | [9] | [5] | [17] | [8]
active: [4] 65.2 µM | [6] 54 µM | [16] 143 µM | [7] 100 µM

O=C(/C=C/C=C/c1ccc2c(c1)OCO2)N1CCCCC1
active: [7] 6.43 µM | [8] 0.893 µM
inactive: [1] | [2] | [3] | [9] | [5]

O=C1C(N(CO)C(=O)NCO)N(CO)C(=O)N1CO (configuration not stated)
inactive: [1] | [2] | [4] | [9] | [5] | [6] | [18] | [17] | [7] | [19] | [20]

CN(C)CCCN(C)C
inactive: [1] | [2] | [4] | [9] | [5] | [16] | [18] | [17] | [7] | [8] | [20]

Cc1ccc([N+](=O)[O-])cc1S(=O)(=O)O
active: [2] 165 µM
inactive: [1] | [3] | [9] | [7] | [8] | [20]

Nc1ccc(Oc2ccc(N)c(N)c2)cc1
active: [7] 60.1 µM
inactive: [1] | [2] | [3] | [9] | [16] | [8] | [19]

O=C(O)CCCCCCCCCC(=O)O
inactive: [1] | [2] | [4] | [9] | [5] | [6] | [7] | [8] | [20]

CCCCCCCCO[C@@H]1O[C@H](CO)[C@@H](O)[C@H](O)[C@H]1O
inactive: [1] | [2] | [4] | [9] | [5] | [6] | [16] | [7] | [8]
